The text below walks through data of PubChem BioAssay AID1851 (National Center for Advancing Translational Sciences (NCATS), 2009).

“And” between values parts separate entries of the source, which are not always exact repeats. Equal values may be shown once. In all, about 16,000 compounds went through this assay and about 5,700 (36%) were called active. Inconclusive results (about 24%) are left out. This is one part of the list. Values without a mark were called inactive. Calls follow the shape of the dose curve; as a rule, active = well fitted curve in the direction sought with a large enough effect; inconclusive = small, poorly fitted or top-dose-only effect, or effect the other way; inactive = no such curve, though single readings can be large or run the other way. Numbered stars: 1 amine (or outer) side, 2 acyl side, 3 side chain; on linkers, the order of the positions; unused ones are H or OH. Bridge positions count the residues as written; N and C are the ends. Square brackets hold non-standard residues; d marks the D form. Peptide text beside a SMILES is read from it. I, II: the chains in the order shown. Actinocin(9to1) = Cc1c2oc3c(C)ccc(C(=O)[*:1])c3nc-2c(C(=O)[*:2])c(N)c1=O; aThr = C[C@H](O)[C@H](N)C(=O)O; NMeV = CN[C@H](C(=O)O)C(C)C; Sar = CNCC(=O)O
% is scaled to controls: 0 for no effect and ±100 for the full control effect.

The target of the assay is Cytochrome P450 1A2 (Homo sapiens) (UniProt P05177). Description: Cytochrome panel assay with activity outcomes. To be noted: recombinant CYP, pro-luciferin dealkylation, luminescence, p450-cyp1a2; series mostly up to 57.1 µM; activity, negative = inhibition: at the top concentration.
Chain of Cytochrome P450 1A2 (Homo sapiens) (P05177 whole entry, looked up): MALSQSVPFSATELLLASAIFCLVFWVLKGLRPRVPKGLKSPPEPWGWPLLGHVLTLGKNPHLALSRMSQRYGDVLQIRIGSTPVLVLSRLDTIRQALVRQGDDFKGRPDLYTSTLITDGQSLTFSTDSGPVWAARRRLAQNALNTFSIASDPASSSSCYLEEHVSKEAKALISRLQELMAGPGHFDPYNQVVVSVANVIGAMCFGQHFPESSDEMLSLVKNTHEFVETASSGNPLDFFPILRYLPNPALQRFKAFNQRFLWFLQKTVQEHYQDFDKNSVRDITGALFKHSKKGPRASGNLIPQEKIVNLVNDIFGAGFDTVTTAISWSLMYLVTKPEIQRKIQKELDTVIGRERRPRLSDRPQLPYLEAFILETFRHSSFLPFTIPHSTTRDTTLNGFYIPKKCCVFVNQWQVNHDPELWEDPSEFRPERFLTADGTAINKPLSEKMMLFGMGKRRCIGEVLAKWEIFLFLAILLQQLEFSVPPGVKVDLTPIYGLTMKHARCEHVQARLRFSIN
`Cc1c2oc3c(C)ccc(C(=O)N[C@@H]4C(=O)N[C@@H](C(C)C)C(=O)N5CCC[C@@H]5C(=O)N(C)CC(=O)N(C)[C@@H](C(C)C)C(=O)O[C@H]4C)c3nc-2c(C(=O)N[C@@H]2C(=O)N[C@@H](C(C)C)C(=O)N3CCC[C@@H]3C(=O)N(C)CC(=O)N(C)[C@@H](C(C)C)C(=O)O[C@H]2C)c(N)c1=O` (I: [aThr]V[dP][Sar][NMeV] / II: [aThr]V[dP][Sar][NMeV]; ester I:1-I:C, II:1-II:C; linker I:N-II:N via Actinocin(9to1)): the “activity, negative = inhibition” value is -34.7%. As for `COCC(=O)N1CCC2(CC1)CN(C(=O)Nc1cccc(C#N)c1)C2`, the “activity, negative = inhibition” value was 2.75%. With `CCOc1cccc(/C(O)=C2/C(=O)C(=O)N(Cc3ccco3)C2c2ccncc2)c1` (centres undefined), the AC50 was 25.1 µM (active). Still for that read-out and setting: for `O=C1/C(=C/c2cccnc2)SC(=S)N1Cc1ccco1` the value was 0.501 µM (active); for `Cc1[nH]nc2nc(SCC(=O)NCC3CCCO3)n(-c3ccc(Br)cc3)c(=N)c12` (centres undefined), 10 µM (active); for `CN(C)c1ncc2ncc(=O)n(C)c2n1`, 6.31 µM (active). In the case of `CCNC(=S)NNC(=O)CCn1c2ccccc2c2ccccc21`, the AC50 is 2.82 µM (active).

Regarding `Cn1c(=S)c2[nH]c(SCCCc3ccccc3)nc2n(C)c1=O`, the AC50 was 3.16 µM (active).

For the molecule `COc1ccc(COC(=O)N/N=C2/C[C@@H](O)[C@@H](O)[C@@H]3[C@H]4C(=O)N(c5ccc(F)cc5F)C(=O)[C@@H]4CC[C@H]23)cc1`, the activity, negative = inhibition is -6.28% [at 11.4 µM].

For `COc1ccccc1-c1nccc(NCc2cccc(C)c2)n1`, the AC50 is 0.631 µM (active). On the same count and under the same terms, for `O=C(O)c1ccccc1Nc1cccc(OCc2ccc3ccccc3n2)c1` the value was 1 µM (active); for `COc1ccc(-n2ccnc2SCC(=O)Nc2ccc(OC)cc2OC)cc1`, 6.31 µM (active).

For `C=CCSC1=Nc2sccc2C2=NC(=O)CN12`, the AC50 is 1.78 µM (active). On to `OC(COCC1COc2ccccc2O1)CN1CCN(c2ccccc2F)CC1` (centres undefined), for which the “activity, negative = inhibition” value is -22.8%. Same read-out and setting: then `Cc1ccc(N(Cc2ccccc2)Cc2ccccc2)cc1`, with -24.2% [at 2.29 µM]. On to `CNc1ncnc2c1ncn2[C@H]1C[C@@H](OP(=O)(O)O)[C@H](COP(=O)(O)O)O1`, for which the “activity, negative = inhibition” value is -14.7%. Consider `O=C(c1cc(C(F)(F)F)cc(C(F)(F)F)c1)N1CCC[C@@]2(CCN(Cc3ccccc3)C2)C1`, for which the AC50 is 25.1 µM (active). For `S=c1[nH]nc(CCc2ccccc2)n1Cc1ccccc1`, the AC50 was 25.1 µM (active). Take `CNc1ncnc2c1ncn2[C@@H]1O[C@@H](CO)[C@H](O)[C@@H]1O`: the “activity, negative = inhibition” value is -5.83%. For `CC(C)COc1ccc(C(=O)Nc2scc(-c3ccc(Cl)cc3Cl)c2C(N)=O)cc1`, the “activity, negative = inhibition” value was -16.6%. Consider `COC(=O)C/C=C\[C@@H](C)[C@@H](/C=N\O[C@@H](C)c1cn([C@H](CO)Cc2ccccc2)nn1)OC`, for which the activity, negative = inhibition was -11.5% [at 11.4 µM] and 12.6% [at 11.4 µM].

With `CCn1c2ccccc2c2cc(NC(=O)CSc3nnc(-c4ccc(OC)c(OC)c4)n3N)ccc21`, the AC50 was 7.08 µM (active). `COc1ccc2[nH]cc(C=O)c2c1`: the AC50 is 7.08 µM (active). As for `CCOC(=O)c1[nH]c(C)c(C)c1C`, the AC50 was 0.501 µM (active). On to `Cc1nc2ncnn2c(C)c1CCC(=O)NCc1ccccc1`, for which the “activity, negative = inhibition” value was -2.47%. In the case of `CCCOC(=O)c1ccc(NC(=O)c2cn(CC)c3nc(C)ccc3c2=O)cc1`, the “activity, negative = inhibition” value is -22.5%. As to `CCC(C#CCN1CCCCC1)(CC)OCCC#N`, the “activity, negative = inhibition” value was -28.1%. Take `O=C(COc1ccc(Br)cc1)N1CCC(c2ccccc2)C1` (centres undefined): the AC50 was 3.16 µM (active).

Consider `CC(C)NC(=O)N1CC[C@@]2(CCCN(C(=O)c3cccn3C)C2)C1`, for which the “activity, negative = inhibition” value was 1.6%. Take `O=C(Oc1ccccc1)N1CCC2(CCCN(c3ncccn3)C2)CC1`: the AC50 is 10 µM (active). For the molecule `COc1ccccc1-c1ccc2ncnc(N3CCN(C)CC3)c2c1`, the AC50 was 3.16 µM (active).

For `O=C(NCCCn1ccnc1)c1ccc(Br)c(S(=O)(=O)N2CCOCC2)c1`, the AC50 is 1.78 µM (active). With `Cc1ccc(N2C(=O)CSC2c2cccnc2)cc1F` (centres undefined), the AC50 was 15.8 µM (active). On to `O=C(O)C1CCN(c2c([N+](=O)[O-])cc(C(F)(F)F)cc2[N+](=O)[O-])CC1`, for which the “activity, negative = inhibition” value is -12.7%. For the molecule `COCCn1c(=O)c(C)nc2cnc(Oc3cccc(Cl)c3)nc21`, the AC50 was 12.6 µM (active). `Cc1ccc(-c2ncccc2OC(=O)C23CC4CC(CC(C4)C2)C3)cc1`: the AC50 was 14.1 µM (active). Consider `Nc1nc(-c2cccnc2)cc(-c2cc(-c3cccnc3)nc(N)n2)n1`, for which the “activity, negative = inhibition” value is -15.9% [at 2.29 µM]. Take `COc1ccc(NC(=O)N2CC3(CCN(C(=O)c4ccco4)CC3)C2)cc1`: the “activity, negative = inhibition” value was -9.08%. Regarding `C/C(=N\NC(=O)c1cccc(Cl)c1)c1cccc(NC(=O)C(C)C)c1`, the half-maximal activity concentration (AC50) was 5.01 µM (active). Take `CCc1c(C)c(C#N)c2nc3ccccc3n2c1Nc1c(C)n(C)n(-c2ccccc2)c1=O`: the “activity, negative = inhibition” value is -20.2%. With `COc1cccc(-c2nc(NCc3cnc(C)cn3)c3ccccc3n2)c1`, the AC50 is 0.398 µM (active). As to `CCCC(=O)Nc1nnc(CCN2CCCCC2)s1`, the “activity, negative = inhibition” value was -3.37%. Still for that read-out and setting: then `C[C@@H]1C[C@H](OC(=O)[C@@H](O)c2ccccc2)CC(C)(C)N1C`, with -5.2% [at 25.6 µM]. `CN(C)C(=O)c1ccc(-c2nccc(-n3ccnc3)n2)cc1`: the AC50 is 15.8 µM (active).

Consider `Cc1cc(NC(=O)c2ccc(S(=O)(=O)Nc3ccccc3)cc2)no1`, for which the AC50 was 5.01 µM (active). Same read-out and setting: for `Cc1cccc(CNc2ccnc(-c3ccc(C(=O)N(C)C)cc3)n2)c1` the value was 25.1 µM (active); for `CC1Cc2ccccc2N1Cc1nc2cc(C(F)(F)F)ccc2c(=O)[nH]1` (centres undefined), 3.55 µM (active). On to `CCn1c(SCC(=O)Nc2sc3c(c2C#N)CCC(C(C)(C)C)C3)nnc1-c1ccco1` (centres undefined), for which the “activity, negative = inhibition” value was -14.1%.

On to `Cc1cc(S(=O)(=O)NCCCN2CCOCC2)ccc1F`, for which the “activity, negative = inhibition” value is -23%. On the same count and under the same terms, then `C=CC1=C[C@@H](O)C2OC2C12OCCCO2` (some centres undefined), with -8.77% [at 11.4 µM]. On to `Cc1ccc(C)c(NC(=O)Cn2nnc(C(=O)Nc3c(C)cccc3C)c2N)c1`, for which the “activity, negative = inhibition” value was -4.32%. As for `O=C(N/N=C1/C[C@@H](O)[C@@H](O)[C@@H]2[C@H]3C(=O)N(c4ccc(F)cc4F)C(=O)[C@@H]3CC[C@@H]12)OCc1ccccc1`, the activity, negative = inhibition was -2.1% [at 11.4 µM]. Regarding `CN(C)Cc1ccccc1-c1ccc2ncnc(N3CCOCC3)c2c1`, the AC50 is 15.8 µM (active). As for `COc1cccc(C(=O)NNC2=CC(=O)CC(C)(C)C2)c1`, the “activity, negative = inhibition” value is 1.45%. Take `COC(=O)c1sccc1NC(=O)c1cc(-c2ccc(C)cc2C)nc2ccccc12`: the “activity, negative = inhibition” value was -22.7%. Still for that read-out and setting: then `CC(=O)OC[C@@H]1O[C@@H](O/N=C2/C[C@@H](O)[C@@H](O)[C@@H]3[C@H]4C(=O)N(c5ccc(F)cc5F)C(=O)[C@@H]4CC[C@@H]23)[C@H](OC(C)=O)[C@H](OC(C)=O)[C@@H]1OC(C)=O`, with 2.88% [at 11.4 µM]; and `Cc1cc(C)cc(NC(=O)N2CCCC2C(=O)Nc2ccc(-n3cnnn3)c(C)c2)c1` (centres undefined), with -14.1%. For `CO[C@@H]1COC(=O)C/C=C\[C@H](C)COC(=O)[C@H](Cc2ccccc2)NC(=O)C/C=C\[C@H]1C`, the “activity, negative = inhibition” value was 4.04% [at 11.4 µM].

Turning to `Cc1ccccc1-c1cncnc1NCc1cccnc1`, the AC50 was 15.8 µM (active). Take `COc1ccc(S(=O)(=O)N(CC(=O)N2CCCC2)Cc2ccccc2)cc1`: the “activity, negative = inhibition” value was 2.54%. On to `COc1ccc(O[C@H]2C=C[C@@H](c3ccccc3)O[C@H]2CO/N=C2/[C@H]3O[C@@H]3[C@@H](O)[C@H]3[C@H]2CCn2c(=O)n(-c4ccccc4)c(=O)n23)cc1`, for which the activity, negative = inhibition was 12.3% [at 11.4 µM]. Turning to `CCOC(=O)N1CCC(NC(=O)CCC(=O)N2CCOc3ccccc32)CC1`, the “activity, negative = inhibition” value was -14.2%. For `N=C(N)SCC(=O)O`, the “activity, negative = inhibition” value is -10.2% [at 2.29 µM]. With `N#Cc1c(-c2ccccc2)nc2n(c1=O)CCS2`, the AC50 is 3.16 µM (active). For the molecule `[N-]=[N+]=Nc1ccc(C(=O)CSC[C@@H](NC(=O)CC[C@@H](N)C(=O)O)C(=O)NCC(=O)O)cc1`, the “activity, negative = inhibition” value is -18.2%. On to `CO[C@H]1COC(=O)C/C=C\[C@@H](C)COC(=O)[C@@H](OCc2ccccc2)/C=C\[C@@H]1C`, for which the activity, negative = inhibition was -1.45% [at 11.4 µM].

Consider `Fc1ccc(SCCc2ccncc2)cc1`, for which the AC50 is 0.562 µM (active). Take `O=C(c1ccncc1)N1CCC2(CC1)CN(c1cccc(-c3ccccc3)c1)C2`: the AC50 was 15.8 µM (active). As to `O=c1c2ccccc2nc2n1CCC2`, the AC50 was 6.31 µM (active).

In the case of `Cc1ccc(C(=O)N2CCN(c3ccc(C(F)(F)F)cn3)CC2)cc1`, the AC50 is 14.1 µM (active). With `N#Cc1c(NC(=O)C(F)(F)F)sc2c3c(=O)c4ccccc4c(=O)c=3oc3ccccc3c12`, the AC50 is 1 µM (active). In the case of `Clc1ccc(Cl)c(SCCCN2CCNCC2)c1`, the AC50 was 0.501 µM (active). Regarding `C[N+]1(CC(=O)OCCCc2ccccc2)CCOCC1`, the “activity, negative = inhibition” value was 9.57%. For the molecule `COc1ccc2c(c1)C(=O)N(CCc1ccc(S(=O)(=O)NC(=O)NC3CCCCC3)cc1)C(=O)C2(C)C`, the activity, negative = inhibition is -0.736% [at 25.6 µM].

Take `Cc1ccc(C(=O)O[C@@H](C(=O)O)[C@@H](OC(=O)c2ccc(C)cc2)C(=O)O)cc1` (tested in a mixture with another compound): the “activity, negative = inhibition” value is 0.639%.

As to `O=C(c1ccccc1)c1ccc(OCC(O)CN2CCN(Cc3ccccc3)CC2)cc1` (centres undefined), the “activity, negative = inhibition” value is -4.15%. For `O=C(Nc1ccnc(-c2cccnc2)n1)c1ccccc1Cl`, the AC50 was 0.398 µM (active). With `CC1=C(C(=O)OCc2ccccc2)C(c2cccnc2)c2c(n(C)c(=O)n(C)c2=O)N1` (centres undefined), the “activity, negative = inhibition” value is -26.2%.

As for `O=c1cc(-c2ccccc2)[nH]c2nc(Cl)ccc12`, the AC50 was 0.398 µM (active). As for `COc1ccc(N2C(=O)CSC2c2cccc(F)c2)c(OC)c1` (centres undefined), the “activity, negative = inhibition” value was -16.7%.

`Cc1cccc(C)c1NC(=O)/C(C#N)=C/c1cccs1`: the AC50 (in general, the concentration at which the activity in the assay is half-maximal) was 12.6 µM (active). As for `CN(C)Cc1ccc(O)c(CN(C)C)n1`, the activity, negative = inhibition is -8.37% [at 11.4 µM].

Take `CCOC(=O)C1CCN(C(=O)c2ccccc2NC(C)=O)CC1`: the “activity, negative = inhibition” value is 6.29%.

Consider `COc1ccc2[nH]cc(CCNc3ncncc3-c3cccc(NS(C)(=O)=O)c3)c2c1`, for which the AC50 was 12.6 µM (active).

`COC(=O)c1ccc(NC(=O)c2ccccc2NS(=O)(=O)c2ccccc2)cc1`: the AC50 result is “inactive”. Consider `COc1ccc(-c2coc3cc4oc(=O)cc(C)c4cc23)cc1F`, for which the AC50 is 2 µM (active). As to `Cc1ccccc1NC(=O)c1cnc(Nc2nc3ccccc3s2)nc1C`, the “activity, negative = inhibition” value is -2.33%.

For `COc1ccc(C2N=C(N)N=C(N)N2c2ccccc2OC)cc1OC` (centres undefined), the “activity, negative = inhibition” value was 1.06%. For `N=C1CCC[C@@H]1C(=S)SCCC(N)=O`, the AC50 is 3.16 µM (active).
